In one assay the target is ZNF583. Nature of the assay: pooled miR-30 sensor sort-seq; sequence = guide strand. The conditions noted are these: shRNA.
Take TTGACTAAGATGTACCTCTTGA: the sensor-assay potency score (higher = more potent) turned out to be 0.141.

In turn, TATAACTAAGATGTCTTGCTCC had a sensor-assay potency score (higher = more potent) of 0.322.

Take TTTTTTACATTCTTTACACTGA: the sensor-assay potency score (higher = more potent) came out at 0.132.

As for TACCTCTTGACTTCCCAGCTGG, the sensor-assay potency score (higher = more potent) stood at 0.168.

As for TTCGGTAACTTTTCTTTTGTGG, the sensor-assay potency score (higher = more potent) turned out to be 0.115.

The sequence TTTTCTACATAGACTTTCCTAT displayed a sensor-assay potency score (higher = more potent) of -0.369.

As to TTTCTTTTGTGGTTCATGCTTA, the sensor-assay potency score (higher = more potent) is 0.129.

Regarding TATATCAAAGATTGTATCCTGG, the sensor-assay potency score (higher = more potent) was 0.513.

TTTTACATTCTTTACACTGATA showed a sensor-assay potency score (higher = more potent) of -0.826.

In turn, TTTCTTTTCTACATAGACTTTC displayed a sensor-assay potency score (higher = more potent) of -0.596.

In the case of TTCTCCAACATCACTTTCCTGT, the sensor-assay potency score (higher = more potent) was found to be 0.0692.

In turn, TTCTTCATATGTCTCTTGCTTT showed a sensor-assay potency score (higher = more potent) of -0.61.

For a further assay, the target named is ZNF592. The assay is described as above. The conditions noted are these: shRNA.
TTTGTCATGCTCTCGTCCCCTT showed a sensor-assay potency score (higher = more potent) of -0.419.

TTGAAGACCATTTCACAGGAGC gave a sensor-assay potency score (higher = more potent) of -0.241.

TTGTCCTCTGGAAATGTGCAGC yielded a sensor-assay potency score (higher = more potent) of -0.92.

Take TTGAACTCCAAAGCTTCCCCGA: the sensor-assay potency score (higher = more potent) is -0.465.

With TTCTGCACGAACAAGAGTGGGC, the sensor-assay potency score (higher = more potent) is -0.174.

Take TTGTTGAAGACCATTTCACAGG: the sensor-assay potency score (higher = more potent) is -0.934.

Consider TTAGTGACACTAGCCACTCTTT, for which the sensor-assay potency score (higher = more potent) was -0.994.

Regarding TAATGTGGTCTTTCTCCGCTTC, the sensor-assay potency score (higher = more potent) is -0.0177.

TGATGCAGCAACACTGTGGGGG displayed a sensor-assay potency score (higher = more potent) of 0.194.

Source of the values: the OligoGym collection.
Also: reference of the scale not given here.
